Mtb bLac sens – beta-lactam sensitization of Mtb H37Rv; M. tuberculosis H37Rv growth with meropenem, percent inhibition; inhibition, % at 25 µM; 0.27% of 330,000 active; AID 434955; call rule not given here;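 note: growth measured after seven days incubation then overnight dye step; 0% = bacteria only wells and 100% = bacteria with antibiotic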
GDH-TPI counter-1 – GDH-TPI coupled enzyme inhibition counter-screen; GDH-TPI coupled enzyme counterscreen, NADH absorbance; inhibition, % at 4.8 µM; 1.2% of 360,000 active; in the data active = inhibition above about 30%;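 note: 0% = DMSO wells and 100% = wells lacking the enzyme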
UGM FP inh – inhibitors of M. tuberculosis UDP-galactopyranose mutase; P9WIQ1; purified UGM, fluorescence polarization probe displacement; inhibition, % at 10 µM; 0.06% of 320,000 active; AID 504406; in the data active = inhibition above about 10%, passing the limit was not always enough; inconclusive = no clear call, values can overlap the other calls
Rv3671c inh – Rv3671c (M. tuberculosis) protease inhibition | inhibition, % at 5.96 µM | 0.048% of 320,000 active | P9WHR9 | AID 2606; in the data active = inhibition above about 38%;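 note: extracellular domain of Rv3671c used as enzyme; 0% = enzyme with DMSO and 100% = no enzyme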
RecA intein inh – inhibitors of M. tuberculosis RecA intein splicing; P9WHJ3; cell-free RecA intein splicing, fluorescence; inhibition, % (concentration not given with the values); 0.75% of 290,000 active; AID 2221; in the data active = inhibition above about 30%; inconclusive = no clear call, values can overlap the other calls;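 note: 0% = vehicle wells and 100% = reference inhibitor control wells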
Target sequence (P9WHJ3 whole entry, looked up): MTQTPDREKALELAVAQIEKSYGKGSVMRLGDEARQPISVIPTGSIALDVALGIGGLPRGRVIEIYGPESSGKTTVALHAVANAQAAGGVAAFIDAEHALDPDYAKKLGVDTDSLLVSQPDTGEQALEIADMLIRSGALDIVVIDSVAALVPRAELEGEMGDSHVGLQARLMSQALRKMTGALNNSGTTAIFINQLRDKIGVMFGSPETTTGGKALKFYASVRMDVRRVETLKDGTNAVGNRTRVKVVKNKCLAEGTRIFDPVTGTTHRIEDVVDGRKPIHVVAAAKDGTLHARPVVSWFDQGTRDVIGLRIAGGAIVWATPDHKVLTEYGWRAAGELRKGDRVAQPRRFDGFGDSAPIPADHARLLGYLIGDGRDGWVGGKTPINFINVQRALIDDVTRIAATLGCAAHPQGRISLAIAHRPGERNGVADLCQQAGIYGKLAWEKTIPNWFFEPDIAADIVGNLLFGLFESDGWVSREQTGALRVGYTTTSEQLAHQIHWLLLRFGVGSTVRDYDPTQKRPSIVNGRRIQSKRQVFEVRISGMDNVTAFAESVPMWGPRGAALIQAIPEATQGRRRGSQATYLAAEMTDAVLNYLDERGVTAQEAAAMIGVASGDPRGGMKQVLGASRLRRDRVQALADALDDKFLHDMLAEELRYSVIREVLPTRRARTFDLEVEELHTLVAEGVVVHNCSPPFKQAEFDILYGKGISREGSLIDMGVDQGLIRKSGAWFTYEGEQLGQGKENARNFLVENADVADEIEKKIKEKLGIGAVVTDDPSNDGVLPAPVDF
FBA Mtb inh – Mtb fructose-bisphosphate aldolase inhibition; inhibition, % at 1 µM; 2.3% of 360,000 active; purified M. tuberculosis FBA, fluorescence read-out; AID 588726; P9WQA3;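 note: 0% = vehicle and 100% = reference inhibitor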
Mtb FBA confirm – confirmation of M. tuberculosis fructose-bisphosphate aldolase inhibitors | shares compounds with FBA Mtb inh | purified M. tuberculosis FBA, fluorescence read-out | inhibition, % at 1 µM | 78% of 5,600 active | AID 651616;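 note: 0% = vehicle wells and 100% = reference inhibitor wells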
GDH-TPI counter-2 – counter-screen for M. tuberculosis FBA inhibitors: GDH-TPI coupled enzyme inhibition. shares compounds with FBA Mtb inh. GDH-TPI coupled enzyme counterscreen, fluorescence. inhibition, % at 1 µM. 81% of 5,600 active; in the data active = inhibition above about 10%
* hit, by the source's call; u = inconclusive; x = no result given; + = active, no number; ! = a repeat was not active. An excerpt weighted towards active compounds, which were near 4% of everything screened. Cut-off read from the data, not from the text of the source, unless noted: active = inhibition above about 27%; inactive = the rest.

SMILES	Mtb bLac sens	GDH-TPI counter-1	UGM FP inh	Rv3671c inh	RecA intein inh	FBA Mtb inh	Mtb FBA confirm	GDH-TPI counter-2
CCOCCCNC(=O)c1cn2c3c(ccc(Cl)c3c1=O)OC(C)C2 (configuration not stated)	x	7.6	x	x	0.5	25.6	x	x
Cc1cc(=O)oc2cc(OCC(=O)N3c4ccccc4NC(=O)C3(C)C)ccc12	-0.4	15.1	2.0	-2.4	x	33.6*	107.3*	87.2*
CCCc1cc(=O)oc2cc(C)cc(OC(C)C(=O)NCCCN3CCOCC3)c12 (configuration not stated)	-10.9	11.0	2.5	-2.4	-2.7	79.8*	-4.0	-2.1
CCOC(=O)C1=NN(c2ccc(OC)cc2)C2C(=O)N(c3ccccc3OC)C(=O)C12 (configuration not stated)	-2.8	12.2	-1.4	12.2	x	-2.1	x	x
CCn1c(=O)c2cc(C(=O)NCCOC)sc2c2ccccc21	-9.2	21.0	0.7	-5.4	-1.4	51.1*	57.0*	42.5*
C=CCOC(=O)COc1ccc2c3c(c(=O)oc2c1)CCCC3	x	15.2	x	x	x	39.8*	62.2*	41.0*
Nc1nc2nc(-c3ccc(OCc4ccccc4)cc3)cc(C(F)(F)F)n2n1	0.6	12.8	-3.8	0.8	-12.0	36.1*	+	+
Cc1[nH]n2c(=O)c3c(nc2c1-c1ccccc1)CCC3	89.7	11.7	0.5	2.1	2.8	28.5*	131.2*	96.6*
Cc1ccc2c(c1)cc1c(=O)n(CC(=O)NCCN3CCCC3)nc(C)n12	4.5	4.8	1.0	1.3	-1.1	7.0	x	x
O=C(/C=C/c1ccco1)OCn1nnc2ccccc2c1=O	99.8	-1.9	3.6	5.1	5.7	-0.5	x	x
Cc1cccn2c(=O)c3cc(C(=O)N4CCOCC4)n(C)c3nc12	-7.5	17.2	-2.9	3.1	-21.7	66.2*	-9.8	-11.0
CC(C)(C)c1[nH]nc2c1C(c1cccnc1)C(C#N)=C(N)O2 (configuration not stated)	-3.4	16.2	-0.9	-6.4	-1.7	-0.3	x	x
Nc1ncnc2nc(-c3ccccc3)[nH]c12	x	2.6	x	x	x	68.7*	4.0	-1.6
Cc1ccc(C2C3=C(CC(C)(C)CC3=O)Nc3onc(C)c32)cc1 (configuration not stated)	1.3	5.4	2.5	-1.1	1.0	46.1*	2.6	-1.4
CC(=O)Nc1cc(NC(C)=O)cc(C(=O)N2CCCC3CCCCC32)c1 (configuration not stated)	2.5	-6.9	1.2	7.9	3.8	-5.9	x	x
COc1ccc2c(C)cc3n[nH]c(=S)n3c2c1	-3.8	27.7	0.9	-0.9	-3.1	37.4*	32.9*	21.5*
S=c1[nH]nc(-c2ccncc2)n1/N=C/C=C/c1ccco1	-1.5	24.8	-0.7	-0.8	0.2	-1.9	x	x
COc1cc2c(cc1OC)CN(Cc1ccccc1)CC2	-4.9	16.9	-2.3	1.6	-1.9	7.6	x	x
CC(C)(C)c1ccc(C(=O)NCCc2ccccc2)cc1	4.9	5.5	-0.5	13.7	0.2	27.1*	111.1*	93.4*
COc1cc(OC)cc(C(=O)NCCS(=O)(=O)N2CCN(Cc3ccccc3)CC2)c1	-2.0	13.6	1.3	-5.4	-1.3	5.0	x	x
COc1ccc(-c2coc3cc(O)c(OC)cc3c2=O)cc1	-8.1	33.6*	5.3	-2.4	x	43.9*	84.5*	54.0*
O=CNc1cc(-c2ccsc2)cn2c(-c3ccccc3)cnc12	x	8.0	x	x	x	-1.2	x	x
CCCN1C(=O)c2ccccc2NC1c1ccc(OC)cc1O (configuration not stated)	-3.1	6.0	0.2	0.2	-1.5	58.2*	1.9	-7.7
COc1ccc(Cl)cc1N1C(=O)CC(N2CCN(S(=O)(=O)c3ccccc3F)CC2)C1=O (configuration not stated)	-8.2	-7.7	4.2	-1.0	x	0.1	x	x
N#C/C(=C\c1cccs1)C(=O)NCc1ccco1	-0.8	29.2	0.6	-2.0	0.7	-0.4	x	x
SMILES	Mtb bLac sens	GDH-TPI counter-1	UGM FP inh	Rv3671c inh	RecA intein inh	FBA Mtb inh	Mtb FBA confirm	GDH-TPI counter-2
O=C1c2cccc3cccc(c23)C(=O)N1CC1CCCO1 (configuration not stated)	1.6	10.2	-3.1	-2.8	2.1	31.5*	52.2*	28.1*
Cc1ccc(-c2cc(C(=O)O)c3cc(Br)ccc3n2)s1	0.6	41.0*!	-2.7	x	-6.2	32.3*	197.5*!	193.7*!
CCOc1ccc(-c2nc(C#N)c(NCc3ccco3)o2)cc1	3.7	8.5	0.9	-7.9	2.0	52.8*	57.8*	50.4*
O=C(C[n+]1cc(-c2ccc(Cl)cc2)n2c1CCCCC2)c1ccccc1	3.7	-0.8	-3.0	5.1	0.4	1.1	x	x
Cc1cc2nn(-c3ccc(Cl)cc3)nc2cc1N	-6.8	7.4	-1.8	-10.1	20.9	40.5*	110.8*	97.3*
CCC(C)[C@H](NS(=O)(=O)c1ccc(C)cc1)C(=O)N1CCC(C(=O)N2CCC(C(N)=O)CC2)CC1 (some centres not stated)	-5.9	2.9	-1.7	0.8	17.3	0.5	x	x
Cc1ccccc1OCC(=O)OCC(=O)NCc1ccc2c(c1)OCO2	1.3	-0.9	0.2	3.0	x	0.2	x	x
CCOc1ccc(C(NC(C)=O)c2ccc(OC)c(OC)c2)cc1 (configuration not stated)	-2.2	-1.2	1.2	-19.7	-0.5	-3.6	x	x
Cc1cccc(Oc2nc3ccccn3c(=O)c2/C=C(\C#N)C(=O)NC2CCS(=O)(=O)C2)c1C (configuration not stated)	2.2	7.8	-1.8	2.2	-23.9	50.8*	106.6*	79.7*
COc1ccc(-c2cc(C(F)(F)F)n3nc(C(=O)NCc4ccco4)cc3n2)cc1	5.7	34.2*	-0.3	-8.6	-5.0	47.0*	106.4*	79.8*
COc1cc(NC(=O)C2(C)CCN2C(C)C)cc(OC)c1OC (configuration not stated)	x	10.0	x	x	x	4.8	x	x
COc1ccc2oc(=O)c(C(=O)NCC3CCCO3)cc2c1 (configuration not stated)	-3.8	14.9	-0.6	-0.4	-97.0	64.0*	79.3*	59.4*
Cc1ccc(C(=O)O[C@H](C(=O)O)[C@H](OC(=O)c2ccc(C)cc2)C(=O)O)cc1	-10.9	-0.9	1.8	-6.7	-3.7	-0.8	x	x
COc1ccc(-c2cc(C(=O)NCCN3CCOCC3)c3ccccc3n2)cc1	1.6	17.7	-1.6	5.9	-0.4	47.0*	81.1*	93.1*
CCN1CCN(CC(O)COc2ccc3c(C)cc(=O)oc3c2)CC1 (configuration not stated)	-2.0	7.4	0.5	-3.8	-0.4	52.8*	+	+
Cc1cc(=O)oc2cc(OCC(=O)N3CCN(Cc4ccccc4)CC3)ccc12	-10.1	16.8	-0.4	1.6	x	35.2*	9.3	-3.3
COc1ccc(C2Nc3ccccc3C(=O)N2c2ccc(C)cc2)cc1Cn1nc(C)c([N+](=O)[O-])c1C (configuration not stated)	17.4	3.7	-1.8	-1.0	10.8	1.6	x	x
CCCc1cc(=O)oc2cc(OCC(=O)NCC(O)c3ccccc3)ccc12 (configuration not stated)	-10.6	13.9	-0.1	-1.2	-0.2	13.3	x	x

Screening results from PubChem BioAssay.
